Experimental data as given in PubChem BioAssay AID624330 (Southern Research Specialized Biocontainment Screening …, 2012).
Hit rate of the full screen: of about 340,000 compounds, about 2,100 (0.62%) were called active.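 How the source made its calls: active means first-screen hits whose inhibition reached a set limit at any dose in the follow-up dose series; inconclusive means inhibition above the set first-screen limit but never retested; inactive means the rest.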 Only a sample is shown. Entries with a potency or affinity are not part of this list.

What follows are compounds tested against Rac GTPase-activating protein 1 (Homo sapiens) (UniProt Q9H0H5) (assay: MgcRacGAP GTPase-activating activity inhibitors, confirmation, biochemical, ADP Hunter fluorescence, primary and confirmatory (AID 624330;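 further: fluorescence reports GDP produced by GAP-driven GTP hydrolysis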)). Settings: MgcRacGAP-stimulated Rac1 GTP hydrolysis, at 30 µM, hits give high values, GST-tagged Rac1 F28L mutant substrate.
Rac GTPase-activating protein 1 (Homo sapiens), sequence (Q9H0H5 whole entry, looked up): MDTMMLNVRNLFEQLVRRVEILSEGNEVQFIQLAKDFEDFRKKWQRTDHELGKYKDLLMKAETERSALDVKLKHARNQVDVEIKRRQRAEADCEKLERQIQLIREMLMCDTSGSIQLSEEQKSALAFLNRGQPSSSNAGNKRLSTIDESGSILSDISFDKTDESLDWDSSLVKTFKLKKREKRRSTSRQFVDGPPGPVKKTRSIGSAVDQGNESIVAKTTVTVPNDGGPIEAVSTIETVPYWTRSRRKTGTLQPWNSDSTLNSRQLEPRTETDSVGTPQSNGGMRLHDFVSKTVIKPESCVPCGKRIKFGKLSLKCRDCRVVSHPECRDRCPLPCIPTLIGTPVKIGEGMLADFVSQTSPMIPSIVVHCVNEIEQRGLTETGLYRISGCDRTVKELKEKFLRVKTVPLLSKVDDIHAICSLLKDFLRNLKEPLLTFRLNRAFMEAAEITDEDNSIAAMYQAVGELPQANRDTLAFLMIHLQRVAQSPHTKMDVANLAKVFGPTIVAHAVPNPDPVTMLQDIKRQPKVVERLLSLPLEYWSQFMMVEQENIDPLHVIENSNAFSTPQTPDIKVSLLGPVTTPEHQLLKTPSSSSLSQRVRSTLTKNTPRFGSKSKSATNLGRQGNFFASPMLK

inhibition, inactive:
C[C@H]1CCCCO[C@@H](CN(C)S(=O)(=O)c2ccc(F)cc2)[C@@H](C)CN([C@@H](C)CO)C(=O)c2cc(NC(=O)Nc3ccc4c(c3)OCO4)ccc2O1 9.48%
CCN(CC)CCCNC(=S)N1CCn2c(nc3ccccc32)C1 6.61%
O=C(NCC1CCCO1)c1cc([N+](=O)[O-])ccc1Cl (centres undefined) 2.41%
O=C(CC1CCCC1)NNC(=O)c1ccc(Br)cc1 10.1%
CC1=NN(c2ccc(Cl)c(C(=O)O)c2)C(=O)/C1=C\c1ccc(-c2ccc(C(=O)O)cc2)o1 20.6%
CC1=NN(c2ccc(Br)cc2)C(=O)/C1=C/c1ccc(-c2ccccc2C(=O)O)o1 7.93%
CC1=NOC(=O)/C1=C\c1ccc(-c2cccc(Cl)c2)o1 12.5%
CC1=NOC(=O)/C1=C/c1ccc(-c2ccc(Cl)cc2)o1 13%
CC(=O)NCC1CCCN(Cc2cn(-c3ccccc3)nc2-c2ccc3c(c2)OCO3)C1 (centres undefined) -2.78%
COc1ccc(/C=N/NC(=O)CNC(=O)c2cccs2)cc1 2.55%
COc1cccc(/C=N/NC(=O)CNC(=O)c2ccco2)c1O 13.1%
O=C(CNC(=O)c1ccco1)N/N=C/c1ccc(O)c([N+](=O)[O-])c1 1.55%
COc1cc(/C=N/NC(=O)c2cccs2)ccc1O 9.66%
O=S(=O)(c1cccc(S(=O)(=O)N2CCCC2)c1)N1CCCCC1 -4.65%
O=C(COC(=O)/C=C/c1cccc(C(F)(F)F)c1)NC(c1ccccc1)c1ccccc1 -0.08%
Cc1oc2ccccc2c1-c1cn2c(n1)SCC2 18.1%
COC(=O)c1[nH]c(C)c(/C(O)=C2\C(=O)C(=O)N(CCN(C)C)C2c2ccccc2OC)c1C (centres undefined) -0.13%
CC(C)(C)OC(=O)NCC(=O)NCC(=O)OCc1ccccc1 4.89%
CC1(c2cccc(Br)c2)NC(=O)N(CC(=O)Nc2ccc3c(c2)OCO3)C1=O (centres undefined) 8.04%
NS(=O)(=O)c1ccc(CCNCc2cc(Br)ccc2OCc2ccccc2F)cc1 1.51%
COCC1CCCCN1Cc1cn[nH]c1-c1ccc(OC)cc1OC (centres undefined) -6.12%
CC(NC(=O)COC(=O)c1cc(=O)c2ccccc2o1)c1ccccc1 (centres undefined) 2.31%
COc1ccccc1/C=C/CN1CCC(Oc2ccc(C(=O)N3CCCC3)cc2)CC1 7.28%
COc1cccc(CN2CCC(CO)(CC3CCCCO3)CC2)c1 (centres undefined) 10.7%
OCC1(CC2CCCCO2)CCN(C/C=C/c2ccccc2)CC1 (centres undefined) 1.66%
COc1ccc(/C=C/CN2CCC(Oc3ccc(C(=O)N4CCCCC4)cc3)CC2)cc1 7.82%
O=C(NCC1CCCO1)c1ccccc1-c1nc(-c2ccc(Cl)cc2)no1 (centres undefined) 10.3%
CC(C)(C)NC(=O)NC(=O)CSc1nnc(-c2ccccc2F)n1N 11.7%
CC1(C)CC(O)C(C(O)c2cccc([N+](=O)[O-])c2)C(C)(C)N1 (centres undefined) -4.29%
CCOc1cc(/C=C2\C(=O)N(Cc3ccc(C)cc3)C(C)=C2C(=O)OC)ccc1O 13.1%
COC(=O)C1=C(C)N(Cc2ccco2)C(=O)/C1=C\c1ccc([N+](=O)[O-])cc1 40.1%
COC(=O)C1=C(C)N(Cc2ccc(C)cc2)C(=O)/C1=C\c1ccc(O)c(OC)c1 -0.65%
COC(=O)C1=C(C)N(CCc2ccc(OC)c(OC)c2)C(=O)/C1=C\c1ccc(O)cc1 27.5%
Cc1cccc(C(C)C)c1NC(=O)COC(=O)c1cc2ccccc2oc1=O 4.05%
CCOC(=O)C1CCN(C(=O)Cn2nc(C)n3nc(-c4ccc(OC)cc4)cc3c2=O)CC1 4.91%
CCOC(=O)C(O)(CC(=O)c1ccc(Cl)cc1)C(=O)OCC 3.02%
OCCn1c(-c2ccccc2)csc1=Nc1ccccc1 7.22%
CCn1c(-c2ccccc2)csc1=Nc1ccc(S(=O)(=O)O)cc1 9.33%
CCOC(=O)CC1CCCCN1C(=O)CCCn1nnnc1CN1CCOCC1 (centres undefined) 7.71%
Cc1cccc(OCC(=O)N2CCN(C(=O)Cc3ccccc3)CC2)c1 8.65%
O=C(COc1ccc2ccccc2c1)N1CCCC1 7.41%
Cc1cccc(OCC(=O)N2CCN(C(=O)COc3ccc(Cl)cc3)CC2)c1 9.73%
O=C(COc1ccc2ccccc2c1)N1CCN(C(=O)c2cccnc2)CC1 8.31%
CCOC(=O)N1CCN(C(=O)COc2ccc([N+](=O)[O-])cc2)CC1 -2.93%
Cc1ccc(OCC(=O)N2CCN(C(=O)c3ccc([N+](=O)[O-])cc3)CC2)cc1 4.34%
CCn1ccnc1CN(C)C(=O)C1CCC(=O)N(Cc2cccc(C(F)(F)F)c2)C1 (centres undefined) 4.11%
COc1cc(NC(=O)COC(=O)CNS(=O)(=O)c2ccc(F)c(F)c2F)cc(OC)c1 9.27%
COc1ccc(-n2nc(C(=O)NCC(=O)NCCN(C)C)c3ccccc3c2=O)c(OC)c1 8.96%
Cc1nn(C)cc1CNC(=O)/C=C/c1cnn(C)c1 -2.3%
O=[N+]([O-])c1ccc(N2CCCCC2)nc1N1CCCCC1 2.43%
O=C(COC(=O)C1CCN(c2ccc(C(F)(F)F)cn2)CC1)NCc1ccccc1 2.35%
CC12CCC(=O)N1C(C(=O)OCC(=O)Nc1ccc(S(N)(=O)=O)cc1)CS2 (centres undefined) 0.82%
N#Cc1ccc(-c2csc(NC(=O)c3ccc(N4C(=O)CCC4=O)cc3)n2)cc1 6.12%
CCCCOc1ccc(/C=c2\sc3ncnn3c2=O)cc1 8.68%
O=c1/c(=C/c2cccc3ccccc23)sc2ncnn12 17.9%
CN1CCN(C(=O)CN(C)S(=O)(=O)c2cc(Cl)ccc2Cl)CC1 1.86%
COc1ccc(CNCC(=O)Nc2ccccc2-n2cccc2)cc1 36.5%
COc1ccccc1CNCC(=O)Nc1ccc(C#N)cc1 31.8%
COc1ccccc1CNCC(=O)Nc1ccc(C(F)(F)F)cc1 25%
O=C1CN(C(=O)CNCc2ccccc2)c2ccccc2N1 23.4%
COc1ccccc1CNC(=O)Cc1ccc(C)cc1 4.63%
O=C(CNCc1ccco1)Nc1ccccc1-n1cccc1 12.8%
COc1ccccc1CNCc1ccc(C)cc1 7.48%
COc1ccccc1CNC(=O)CNC(=O)N1CC(=O)Nc2ccccc21 10.5%
